Test [1] is described as follows: blockers of polyQ-driven CASP3 activation – cell-based (AID 1583). As to conditions: polyglutamine-induced caspase-3 activation, cell assay; stronger effect = higher value;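 tested at 10 µM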.
The nature of test [2]: yeast 75Q aggregation reduction – 75Q-TubU reporter (AID 1593). As to conditions: Yeast 75Q polyglutamine aggregation reporter.
Test [3] in a line: restoration of touch response, mutant HTT neurons – whole organism, C. elegans mechanosensory neurons, N-terminal huntingtin (AID 1599). As to conditions: C. elegans polyQ-huntingtin mechanosensory neurons, stronger effect = higher value.
The nature of test [4]: blockers of cytochrome c efflux from mitochondria – biochemical, purified mitochondria (AID 1603).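 Also: mouse liver mitochondria challenged with calcium chloride; signal normalized to the plate average as 100%.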 Conditions: stronger effect = lower value.
Test [5] can be described thus: polyglutamine aggregate formation blockers (AID 1604). Conditions: polyglutamine-induced protein aggregation inhibition assay; stronger effect = higher value; tested at 2.5 µM.
The nature of test [6]: glutamate transport activators, MN-1 cells, MN-1 cell line (AID 1612).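 Also: tested at 1 µM final; 0% = mean of DMSO vehicle wells on each plate; positive means more glutamate uptake than control and negative means less.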 Conditions: MN-1 motor neuron cells, stronger effect = higher value.
The nature of test [7]: GFP-Q80 aggregate reduction, neuronal-like cells, cell-based, NGF-treated PC12, GFPQ80 (AID 1614).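 Also: lower means fewer inclusions and 0 means no inclusions at all.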 As to conditions: PC12 NGF-treated GFP-polyQ80 inclusion reduction.
Test [8] in a line: 75Q-TubH aggregate inhibition, S. cerevisiae, yeast (AID 1616). As to conditions: S. cerevisiae 75Q-TubH polyglutamine aggregation suppression; stronger effect = higher value.
The nature of test [9]: P. berghei load reduction in hepatocytes – cell-based, HepG2, luciferase luminescence, HepG2 viability, primary screen (AID 624349; in the data active = parasite load remaining mostly below about 12%, no sharp cut-off; inactive = mostly above about 10%;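 also: 100% = mean of DMSO negative control wells on the same plate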). Conditions: P. berghei liver stage in HepG2, luciferase luminescence, concentration not given here; parasite load remaining: stronger effect = lower value; viability: measured here: HepG2 viability without parasites.
Test [10] concerns the target 6-phosphogluconate dehydrogenase, decarboxylating (Homo sapiens) (UniProt P52209). Put plainly: inhibition of human phosphogluconate dehydrogenase – biochemical, recombinant enzyme, NADPH absorbance, primary screen (AID 1159550;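 active = at least 20% inhibition of 6-phosphogluconate dehydrogenase activity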). Conditions: recombinant 6PGD, NADPH absorbance 341 nm; at 10 µM; stronger effect = higher value.
A short description of test [11]: EMT-state selective cytotoxicity in co-culture – imaging, PC-3E GFP, TEM4-18 mCherry, primary screen (AID 1345086;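 active = compounds killing one labelled cell type while sparing the other, by normalised counts and ratio limits, not self-fluorescent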;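 as to all read-outs here: cells exposed to compound for 72 h before imaging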;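 as to red/green cell ratio (normalised): normalised mesenchymal count divided by normalised epithelial count so high means epithelial killing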). As to conditions: PC-3E GFP / TEM4-18 mCherry co-culture, imaging cell counts, at 1 µM; for red/green cell ratio (normalised): actives lie on both sides.
Test [12] has as its system Aerobactin synthetase IucA (Klebsiella pneumoniae hvKP1). Put plainly: IucA enzyme inhibition, primary screen, biochemical, Spectrum library (AID 1346200).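 Also: 100% = wells without compound and 0% = wells lacking enzyme.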 Conditions: malachite green pyrophosphate, A620, at 8 µM, stronger effect = lower value.
The nature of test [13]: viability loss with induced miR-34 in A549 – imaging, A549 dox-inducible miR-34, nuclei and caspase counts, primary screen (AID 1347080;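 active = compounds whose cell count with miR-34 switched on is under 0.7 times the count with it off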). As to conditions: A549 miR-34 inducible, Hoechst nuclei count, 48 h.
The nature of test [14]: MELAS cybrid and Rieske KO viability enhancers – cell-based, MELAS cybrids, Rieske KO mouse fibroblasts, CellTiter-Glo, primary screen (AID 1508586;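 active = mean z-score across replicates of 1.96 or higher in either the MELAS or the Rieske mutant cell line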;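 also: z relative to plate mean and SD of compound and empty wells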). As to conditions: low glucose. In general terms: Cellular ATP, detected with luciferase, serves as a proxy for viable cell number.
The target of test [15] is NAD(+) hydrolase SARM1 (Homo sapiens) (UniProt Q6SZW1). Nature of the test: blocking NAD cleavage by SARM1 SAM-TIR – cell lysate, NAD-Glo luminescence (AID 1508614;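 active = compound whose remaining NAD level is above about 45 nM, limit read from the data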;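 also: higher remaining NAD means stronger inhibition of SARM1 NADase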). As to conditions: SAM-TIR HEK293T lysate NADase, at 1 µM, stronger effect = higher value.
Sequence of NAD(+) hydrolase SARM1 (Homo sapiens) (Q6SZW1 whole entry, looked up, the tested form may be a part): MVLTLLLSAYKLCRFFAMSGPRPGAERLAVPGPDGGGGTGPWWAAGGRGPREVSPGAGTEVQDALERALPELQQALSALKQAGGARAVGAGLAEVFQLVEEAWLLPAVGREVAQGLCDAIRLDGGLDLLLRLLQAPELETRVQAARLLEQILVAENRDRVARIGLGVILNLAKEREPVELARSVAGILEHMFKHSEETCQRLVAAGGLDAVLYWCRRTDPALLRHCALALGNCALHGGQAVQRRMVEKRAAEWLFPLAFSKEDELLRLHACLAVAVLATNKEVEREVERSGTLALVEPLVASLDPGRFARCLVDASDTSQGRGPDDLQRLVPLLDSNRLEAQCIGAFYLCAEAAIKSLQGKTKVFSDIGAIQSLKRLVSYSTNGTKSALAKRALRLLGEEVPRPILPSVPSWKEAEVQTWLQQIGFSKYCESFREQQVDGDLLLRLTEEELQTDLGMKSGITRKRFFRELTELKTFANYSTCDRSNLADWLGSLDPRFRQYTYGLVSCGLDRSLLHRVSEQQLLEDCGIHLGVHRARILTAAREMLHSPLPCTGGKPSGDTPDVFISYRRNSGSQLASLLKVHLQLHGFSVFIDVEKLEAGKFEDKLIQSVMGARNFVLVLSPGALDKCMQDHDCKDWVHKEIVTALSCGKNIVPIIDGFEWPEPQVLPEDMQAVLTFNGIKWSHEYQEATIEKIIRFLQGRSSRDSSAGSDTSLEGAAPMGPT
In test [16] the target is Mitogen-activated protein kinase 7 (Homo sapiens) (UniProt Q13164). Put plainly: Gal4-ERK5 driven luciferase induction – cell-based, HTS, primary screen (AID 1508626;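 active = luciferase signal above three times the same-plate solvent-only control wells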;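 also: luciferase driven by Gal4-ERK5 fusion binding five Gal4 sites before minimal TATA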). Conditions: HeLa Gal4-ERK5 transactivation, 18 h, at 5 µM, stronger effect = higher value.
Sequence of Mitogen-activated protein kinase 7 (Homo sapiens) (Q13164 whole entry, looked up, the tested form may be a part): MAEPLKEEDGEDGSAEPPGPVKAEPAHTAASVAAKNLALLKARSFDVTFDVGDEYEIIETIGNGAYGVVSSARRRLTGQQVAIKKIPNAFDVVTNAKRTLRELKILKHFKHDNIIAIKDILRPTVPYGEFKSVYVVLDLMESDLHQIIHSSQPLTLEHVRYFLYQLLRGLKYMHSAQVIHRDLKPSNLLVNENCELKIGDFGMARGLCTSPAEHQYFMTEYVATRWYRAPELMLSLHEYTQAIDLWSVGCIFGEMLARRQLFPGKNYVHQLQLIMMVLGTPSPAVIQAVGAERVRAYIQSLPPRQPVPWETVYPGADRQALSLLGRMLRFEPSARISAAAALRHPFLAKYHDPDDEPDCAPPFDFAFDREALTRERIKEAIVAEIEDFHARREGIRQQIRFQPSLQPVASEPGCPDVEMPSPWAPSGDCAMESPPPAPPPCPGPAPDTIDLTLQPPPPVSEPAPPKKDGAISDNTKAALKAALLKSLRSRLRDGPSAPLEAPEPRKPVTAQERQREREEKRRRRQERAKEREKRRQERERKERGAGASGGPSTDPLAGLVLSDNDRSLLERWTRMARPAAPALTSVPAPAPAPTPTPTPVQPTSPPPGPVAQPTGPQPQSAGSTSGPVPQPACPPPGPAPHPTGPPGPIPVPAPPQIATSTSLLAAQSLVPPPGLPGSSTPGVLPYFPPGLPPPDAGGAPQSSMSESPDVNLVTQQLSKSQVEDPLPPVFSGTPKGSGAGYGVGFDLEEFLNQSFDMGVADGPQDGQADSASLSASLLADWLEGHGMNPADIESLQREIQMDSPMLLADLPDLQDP
Test [17] deals with ATP-dependent translocase ABCB1 (Homo sapiens) (UniProt P08183). Nature of the test: P-glycoprotein substrate transport blockade – cell-based (AID 377; in the data active = fluorescence slope change above about 50%). Conditions: MDR1-expressing cells, fluorescent substrate accumulation slope; stronger effect = higher value; concentration not given here.
Sequence of ATP-dependent translocase ABCB1 (Homo sapiens) (P08183 whole entry, looked up): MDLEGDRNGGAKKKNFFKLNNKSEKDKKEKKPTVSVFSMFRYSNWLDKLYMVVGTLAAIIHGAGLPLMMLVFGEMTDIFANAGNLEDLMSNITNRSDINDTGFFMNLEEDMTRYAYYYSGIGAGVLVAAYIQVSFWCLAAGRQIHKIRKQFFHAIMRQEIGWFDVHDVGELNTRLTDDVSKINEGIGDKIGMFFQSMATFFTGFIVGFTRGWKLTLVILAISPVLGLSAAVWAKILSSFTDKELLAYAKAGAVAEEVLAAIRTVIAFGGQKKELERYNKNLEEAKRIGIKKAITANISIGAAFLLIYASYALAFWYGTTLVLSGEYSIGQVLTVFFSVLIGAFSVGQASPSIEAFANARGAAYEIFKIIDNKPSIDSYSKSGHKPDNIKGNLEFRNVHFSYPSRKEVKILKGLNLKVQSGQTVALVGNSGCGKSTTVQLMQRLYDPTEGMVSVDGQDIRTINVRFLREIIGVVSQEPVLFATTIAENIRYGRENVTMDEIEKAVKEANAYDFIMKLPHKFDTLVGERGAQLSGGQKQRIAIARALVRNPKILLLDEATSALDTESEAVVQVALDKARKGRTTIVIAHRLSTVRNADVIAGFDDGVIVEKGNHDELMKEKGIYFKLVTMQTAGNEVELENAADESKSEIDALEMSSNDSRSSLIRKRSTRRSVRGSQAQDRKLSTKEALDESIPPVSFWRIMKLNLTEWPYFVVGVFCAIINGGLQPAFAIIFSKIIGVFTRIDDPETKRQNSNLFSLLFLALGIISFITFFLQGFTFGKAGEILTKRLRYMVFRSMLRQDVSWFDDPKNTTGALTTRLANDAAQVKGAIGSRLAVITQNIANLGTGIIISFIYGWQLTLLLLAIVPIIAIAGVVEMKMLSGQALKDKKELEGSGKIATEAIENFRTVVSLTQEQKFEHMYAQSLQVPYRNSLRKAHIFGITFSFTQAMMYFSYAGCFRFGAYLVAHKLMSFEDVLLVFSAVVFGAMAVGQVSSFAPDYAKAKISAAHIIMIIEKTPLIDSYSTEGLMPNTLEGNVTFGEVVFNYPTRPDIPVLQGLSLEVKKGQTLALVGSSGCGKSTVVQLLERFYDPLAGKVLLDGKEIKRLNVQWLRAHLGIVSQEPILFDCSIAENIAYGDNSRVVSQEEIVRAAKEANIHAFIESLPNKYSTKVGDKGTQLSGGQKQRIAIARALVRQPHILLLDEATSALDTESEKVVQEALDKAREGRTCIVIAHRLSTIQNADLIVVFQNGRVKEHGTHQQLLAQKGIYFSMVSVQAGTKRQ
The nature of test [18]: compounds altering viability of human ES cells (AID 493140).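 Also: cells exposed to compounds for four days before counting.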 Conditions: human embryonic stem cell survival screen; stronger effect = higher value.
Test [19] deals with Aerobactin synthetase IucA (Klebsiella pneumoniae, hypervirulent). Nature of the test: biochemical IucA inhibition screen of LOPAC library by absorbance (AID 1346212).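 Also: 100% = no compound wells and 0% = no enzyme wells.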 As to conditions: IucA enzyme assay, absorbance (OD) readout; stronger effect = lower value;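 tested at 8 µM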.
Test [20] is described as follows: galactose survival enhancers in mitochondrial complex I cybrids – cell-based, galactose medium, ATP luminescence, primary screen (AID 1645843;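 active = z-score of at least 1.8 in each of two replicates, scored against plate mean and spread of sample wells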;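 also: positive z means more ATP and so rescue of galactose-driven cybrid death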). As to conditions: complex I mutant cybrid cells, 72 h, stronger effect = higher value.
Setting [21] is: measured here: epithelial PC-3E GFP cell survival.
The mark [22] stands for this setting: measured here: mesenchymal TEM4-18 mCherry cell survival.
Setting [23] is: measured here: relative caspase fold change +Dox/-Dox.
[24] abbreviates: measured here: total cells with miR-34 induction, stronger effect = lower value.
[25] abbreviates: measured here: total cells without miR-34 induction.
The mark [26] stands for this setting: MELAS cybrid survival, CellTiter-Glo 48 h, stronger effect = higher value.
[27] abbreviates: Rieske KO mouse fibroblast survival, CellTiter-Glo 72 h.

The values below come from PubChem BioAssay.

“And” between values parts separate entries of the source, which are not always exact repeats. Identical values can stand only once. Inconclusive results are not listed. For some of these results: Entries with a potency or affinity are not part of this list. The source made the active and inactive calls. Unless noted, no rule for the calls is given here.

Usually inhibition stands for the relative decrease from the control value, in per cent. A word on the viability: it is a read-out of living cells in per cent, often relative to untreated cells. One may read the remaining activity as the signal under treatment as a percentage of the control signal.

Sequence of 6-phosphogluconate dehydrogenase, decarboxylating (Homo sapiens) (P52209 whole entry, looked up): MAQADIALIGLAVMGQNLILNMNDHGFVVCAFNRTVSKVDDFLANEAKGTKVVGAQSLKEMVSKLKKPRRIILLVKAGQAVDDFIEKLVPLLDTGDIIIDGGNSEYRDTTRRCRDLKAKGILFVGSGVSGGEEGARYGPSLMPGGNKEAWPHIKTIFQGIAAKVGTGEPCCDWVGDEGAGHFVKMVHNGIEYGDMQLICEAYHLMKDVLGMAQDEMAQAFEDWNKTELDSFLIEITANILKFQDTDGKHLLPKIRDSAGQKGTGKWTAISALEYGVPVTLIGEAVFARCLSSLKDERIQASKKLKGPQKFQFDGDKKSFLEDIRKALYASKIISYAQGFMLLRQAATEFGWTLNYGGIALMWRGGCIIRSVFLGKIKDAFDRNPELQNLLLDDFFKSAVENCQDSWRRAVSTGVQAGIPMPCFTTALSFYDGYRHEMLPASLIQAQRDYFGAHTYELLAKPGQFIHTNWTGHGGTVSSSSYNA

For `C[C@H](N)[C@H](O)c1ccc(O)c(O)c1`, the inhibition is 6.31% in test [1] and -1.74% (inactive) in test [10]. The molecule also had a score in test [2] of 1.43. Besides, the rescue above control in [3] was found to be 4.59. In addition, in test [4], the cytochrome c release ratio turned out to be 0.9. In [5], this molecule showed an inhibition of aggregation of 7.58%. In test [6], this molecule returned a glutamate uptake change of 12.7%. Moreover, the inclusion score in [7] was 2. In test [8], this molecule returned an aggregation suppression score of 1.14. Further, the parasite load remaining in test [9] is 61.3% (inactive) and 64.5% (inactive) and 57.8% (inactive). Further, the viability in test [9] is 93.6% and 73.6% and 105%. The red/green cell ratio (normalised) in test [11] was 1.17 (inactive). Further, the normalised cell number in [11] (setting [21]) stood at 1.01; in [11] (setting [22]) it was 1.18. Besides, the activity remaining in test [12] was 102% (inactive). The fold change in [13] (stronger effect = lower value) was 0.912 (inactive) and 0.869 (inactive); in test [13] (setting [23]), 1.02 and 0.57. In addition, the cell count was 9300 and 11200 in test [13] (setting [24]); 10200 and 12900 in [13] (setting [25]). The figures for the z-score in [14] (setting [26]) and in test [14] (setting [27]) were -0.729 (inactive) and -1.14, respectively. In addition, in [15], the remaining NAD is 10 nM (inactive). The luciferase signal in [16] is 16 AU (inactive).

As for `CN1CCc2cc3c(cc2C1O)OCO3` (stereo unspecified), in [17], the fluorescence slope change is 10.4% (inactive). Further, the results for the inhibition in test [1] and in test [10] were -17.4% and 0.261% (inactive), respectively. In test [2], this molecule came in with a score of 1.48. This molecule also displayed a rescue above control in test [3] of 11.7. Also, the cytochrome c release ratio in [4] was 0.81. The molecule further displayed an inhibition of aggregation in [5] of 65.5%. For the same molecule, the glutamate uptake change in test [6] worked out at 6.97%. For the same molecule, the inclusion score in [7] amounted to 2. The same molecule registered an aggregation suppression score in [8] of 1.11. Further, the survival in test [18] was 16.8 (inactive). In addition, the parasite load remaining in test [9] was 109% (inactive) and 58% (inactive). Also, the viability in test [9] is 90% and 91.8%. For the same molecule, the red/green cell ratio (normalised) in [11] was 1.09 (inactive). Moreover, the normalised cell number in [11] (setting [21]) is 0.97; in test [11] (setting [22]) it was 1.06. The activity remaining in test [12] is 118% (inactive). Also, the values for the fold change in test [13] (stronger effect = lower value) and in test [13] (setting [23]) were 0.923 (inactive) and 1.43, respectively. For the same molecule, the cell count in [13] (setting [24]) is 11700; in test [13] (setting [25]) it was 12700. For the same molecule, in [15], the remaining NAD is 10 nM (inactive). The luciferase signal in [16] is 52 AU (inactive).

`CC[C@@H]1C(=O)OC[C@@H]1Cc1cncn1C`: the fluorescence slope change in [17] was 105% (active). The values for the inhibition in test [1] and in test [10] were 5.24% and -6.49% (inactive), respectively. Also, the score in test [2] is 1.3. Further, the rescue above control in test [3] turned out to be 1.26. Besides, in [4], the cytochrome c release ratio was determined as 1.64. For the same molecule, the inhibition of aggregation in [5] was determined as 35.3%. Moreover, in test [6], the glutamate uptake change worked out at 4.33%. For the same molecule, in [7], the inclusion score came out at 2. In test [8], this molecule displayed an aggregation suppression score of 1.4. Further, the survival in test [18] is 5.75 (inactive). Besides, in test [11] (counts scaled to control wells, 1 = unselective), the red/green cell ratio (normalised) is 1.18 (inactive). Moreover, the results for the normalised cell number in test [11] (setting [21]) and in test [11] (setting [22]) were 0.97 and 1.14, respectively. In addition, the activity remaining in test [12] is 115% (inactive). The remaining activity in [19] was 112% (inactive) and 106% (inactive). Also, the z-score in test [14] (setting [26]) was 0.213 (inactive); in [14] (setting [27]), -0.117; in [20] it was 0.47 (inactive) and 0.265 (inactive) and 0.26 (inactive). Further, the remaining NAD in [15] is 10 nM (inactive). In test [16], the luciferase signal is 44 AU (inactive).

On to `S=C=NCc1ccccc1`, for which, in test [9], the parasite load remaining is 45.7% (inactive) and the viability is 72.2%. Besides, the inhibition in test [10] is -1.63% (inactive). Besides, the red/green cell ratio (normalised) in [11] was 0.83 (inactive). This molecule also returned a normalised cell number in [11] (setting [21]) of 1.15. The same molecule displayed a normalised cell number in test [11] (setting [22]) of 0.95. For the same molecule, in test [12], the activity remaining is 83.8% (inactive). The remaining NAD in test [15] was 10 nM (inactive). In addition, in [16], the luciferase signal was 168 AU (active).
